Laboratory results as given in PubChem BioAssay (NCATS).
Values without a mark were called inactive. No rule for the calls is given here.

System: HIV-1 nucleocapsid protein NCp7 (binding to TG oligonucleotide)
Experiment: HIV Nucleocapsid (AID 346);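 also: potency is for inhibitors that block NC binding and lower polarization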
Conditions: HIV-1 NC / fluorescein-TGTGTGTG probe, fluorescence polarization
Procedure, shortened: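 10 nM TG4xF probe with 100 nM nucleocapsid protein in high-salt Hepes pH 7.5 (250mM NaCl) containing 1uM ZnCl2 and reducing agents. Compound inhibition of binding was read as fluorescein polarization after 1 hr at room temperature.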
Potency is read from the fitted curve at half-maximal effect.

SMILES	Potency
CC(=O)N1CCC2(CC1)CN(Cc1ccccc1)C2	> 20 µM
N#Cc1ccc(CN2CCCC3(CCN(C(=O)c4ccco4)CC3)C2)cc1	> 20 µM
O=c1c(-c2ccc(Cl)cc2)nc2cnc(N3CCNCC3)nc2n1Cc1cccs1	> 20 µM
c1ccc(-c2cccc(N3CC4(CCNCC4)C3)c2)cc1	> 20 µM
CC(=O)N1CCC2(CC1)CCN(C(=O)Nc1cccc(F)c1)CC2	> 20 µM
O=c1c(-c2cc(F)cc(F)c2)nc2cnc(N3CCNCC3)nc2n1CCc1ccccc1	> 20 µM
CN(C)c1ncc2nc(CCc3ccccc3)c(=O)n(Cc3ccc(F)cc3)c2n1	> 20 µM
FC(F)(F)c1ccccc1-c1nccc(NCCN2CCOCC2)n1	> 20 µM
COc1ccccc1CN1CCCC2(CCN(C(=O)c3cccn3C)CC2)C1	> 20 µM
CN(C)C(=O)c1ccc(-c2cncnc2Nc2ccccc2)cc1	> 20 µM
O=C(Nc1cccc(F)c1)N1CCC2(CC1)CCN(C(=O)c1cc(C(F)(F)F)cc(C(F)(F)F)c1)CC2	> 20 µM
Cc1noc(C)c1-c1cc(Nc2ccc(F)cc2)ncn1	> 20 µM
COc1ccc2[nH]cc(CCNc3cc(-c4ccccc4Cl)ncn3)c2c1	> 20 µM
CN1CCN(c2ncncc2-c2ccoc2)CC1	> 20 µM
CS(=O)(=O)N1CCC2(CC1)CN(Cc1ccc(C#N)cc1)C2	> 20 µM
